Screening results (PubChem BioAssay)
CIT2 TOR yeast: modulators of CIT2-GFP expression in yeast, primary screen, S. cerevisiae, GFP fusion, multiplex flow cytometry, MLPCN library. GFP response vs DMSO, % at 10 µM. S. cerevisiae CIT2-GFP strain, 3 h; 100 means same as DMSO wells. 320,000 tested, 0.065% active. AID 2029, 2009;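 active = GFP response relative to DMSO above a set limit, near the screen mean plus 3 SD, cut at about 150% in these data; inconclusive = Fewer than 70 cells measured for a yeast strain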;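 note: ratio of well median GFP fluorescence to mean of DMSO wells on the plate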
AGP1 TOR yeast: modulators of AGP1-GFP expression in yeast TOR pathway, primary screen, cell-based, multiplex flow cytometry, S. cerevisiae, MLPCN library | 3 h; GFP as percent of DMSO wells | GFP response vs DMSO, % at 10 µM | 320,000 tested, 0.02% active;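 active = GFP response relative to DMSO above a set limit, near screen average plus 3 SD, cut at about 150% in these data; inconclusive = fewer than 70 cells counted for the yeast strain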;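 note: median GFP channel fluorescence of the gated AGP1 strain per well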
MEP2 TOR yeast: modulators of MEP2-GFP levels in yeast, primary screen, S. cerevisiae, multiplex flow cytometry, MLPCN library; 330,000 tested, 0.51% active; GFP response vs DMSO, % at 10 µM; AID 2016, 2009; S. cerevisiae MEP2-GFP strain, 3 h; 100% = DMSO control level;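 active = GFP response versus DMSO above a set limit, roughly screen mean plus 3 SD, cut at about 180% in these data; inconclusive = fewer than 70 cells counted for a yeast strain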;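 note: median GFP fluorescence of the barcode-gated MEP2-GFP cells per well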
GASC-1 inh: inhibitors of GASC-1 histone demethylase, primary screen, biochemical, fluorescence, DELFIA europium. Lysine-specific demethylase 4C (Homo sapiens), Q9H3R0. GST-JMJD2C(1-420) H3K9me3 demethylation. inhibition, % at 2.35 µM. 330,000 tested, 0.069% active. AID 2099, 2009;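 active = more than half of a compound's replicate wells show inhibition beyond 50%, single wells judged on their own value; inconclusive = some, but no more than half, of replicates pass 50% inhibition; inactive = no replicate passes 50% inhibition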;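 note: signal counts dimethyl H3K9 product captured on neutravidin plate; 0% = median of DMSO wells and 100% = 0.3 times that DMSO median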
Target sequence (Q9H3R0 1-420 limits assumed): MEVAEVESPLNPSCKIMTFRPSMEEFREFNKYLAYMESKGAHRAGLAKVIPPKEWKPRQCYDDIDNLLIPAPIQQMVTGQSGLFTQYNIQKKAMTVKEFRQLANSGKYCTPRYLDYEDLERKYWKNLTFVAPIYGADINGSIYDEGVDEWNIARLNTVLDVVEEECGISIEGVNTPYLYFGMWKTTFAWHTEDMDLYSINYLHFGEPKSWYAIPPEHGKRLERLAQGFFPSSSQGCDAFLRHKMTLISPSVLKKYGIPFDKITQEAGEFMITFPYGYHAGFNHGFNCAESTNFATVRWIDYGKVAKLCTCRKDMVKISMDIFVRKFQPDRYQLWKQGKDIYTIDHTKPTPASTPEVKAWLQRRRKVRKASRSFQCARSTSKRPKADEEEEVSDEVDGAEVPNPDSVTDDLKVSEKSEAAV
LAP4-GFP MLPCN: modulators of LAP4-GFP expression in yeast, primary screen, S. cerevisiae, multiplex flow cytometry, MLPCN library | 3 h; median GFP as percent of DMSO wells | GFP response vs DMSO, % at 10 µM | 320,000 tested, 0.34% active | AID 2023, 2009;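 active = GFP response vs DMSO above a set limit, about the screen mean plus 3 SD, cut at about 150% in these data; inconclusive = under 70 cell events counted for the yeast strain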
RPL19A-GFP yeast: RPL19A-GFP expression modulators in yeast, primary screen, cell-based, S. cerevisiae, multiplex flow cytometry, MLPCN. 330,000 tested, 0.3% active. S. cerevisiae RPL19A-GFP strain, 3 h; active compounds read low. percent response vs DMSO, % at 10 µM;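 active = percent response vs DMSO below 50%; inconclusive = fewer than 70 events counted for the yeast strain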;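 note: median channel GFP fluorescence of the barcoded RPL19A-GFP strain; ratio of sample median GFP to plate DMSO average so 100% = DMSO; lower means less RPL19A-GFP as with rapamycin TOR inhibition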
LAP4 cherry2: LAP4-GFP expression modulators in yeast, confirmation, cell-based, second cherry pick, flow cytometry. S. cerevisiae LAP4-GFP strain, 3 h. AID 2621, 2010. 590 tested, 20% active. GFP response vs DMSO, % at 10 µM. shares compounds with LAP4-GFP MLPCN;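 active = GFP signal as percent of the solvent control above about 150%, meaning raised reporter expression, limit read from the data; inconclusive = fewer than 70 cells counted in the well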;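 note: ratio of well median GFP fluorescence to plate DMSO mean so 100% = DMSO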
MEP2 cherry2: modulators of MEP2-GFP levels in yeast, confirmation, S. cerevisiae, flow cytometry GFP, second cherry picks; shares compounds with LAP4-GFP MLPCN; S. cerevisiae MEP2-GFP strain, 3 h; GFP response vs DMSO, % at 10 µM; 590 tested, 10% active;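 active = GFP signal above 150% of the solvent control wells, that is a rise of more than half; inconclusive = fewer than 70 yeast cells counted in the well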;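 note: median channel GFP fluorescence of all gated yeast cells per well; ratio of median GFP to plate DMSO average so 100% = DMSO level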
RPL19A GFP CP2: RPL19A-GFP modulators in TOR pathway yeast, confirmation, cell-based, S. cerevisiae, flow cytometry, second cherry pick; shares compounds with LAP4-GFP MLPCN; S. cerevisiae RPL19A-GFP strain, 3 h; active compounds read low; 100% means same as DMSO wells; GFP response vs DMSO, % at 10 µM; 590 tested, 3% active;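 active = under 65% GFP response relative to DMSO; inconclusive = yeast strain with under 70 measured events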;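 note: median GFP channel fluorescence per well over the all cells gate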
CIT2-GFP pick2: modulators of CIT2-GFP expression in yeast, confirmation, flow cytometry, second cherry pick, single plex; 590 tested, 8% active; S. cerevisiae CIT2-GFP strain, 3 h; DMSO control wells read 100%; shares compounds with LAP4-GFP MLPCN; GFP response vs DMSO, % at 10 µM;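 active = GFP response vs DMSO above about 150%, limit read from the data; inconclusive = fewer than 70 events counted for a yeast strain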;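 note: median green fluorescence per well over all gated yeast cells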
AGP1-GFP pick2: AGP1-GFP expression modulators, hit retest, confirmation, cell-based, flow cytometry, S. cerevisiae, cherry pick set 2. S. cerevisiae AGP1-GFP strain, 3 h. percent response vs DMSO, % at 10 µM. AID 2643, 2010. shares compounds with LAP4-GFP MLPCN. 590 tested, under 10 active;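 active = over 150 percent of DMSO response; inconclusive = yeast strain measured with under 70 events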;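 note: median GFP channel fluorescence over all cells without mother daughter split; sample median GFP divided by mean DMSO control so 100% equals DMSO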
s288c autofluor: compound autofluorescence in yeast s288c, dose response, artefact control for yeast TOR pathway GFP screen, s288c strain; 610 tested, under 10 active; fluorescence change (kMESF span) at 33 µM; S. cerevisiae s288c, 520 nm autofluorescence, flow cytometry, 3 h; active compounds read high; zero means same as solvent-only cells; AID 2757, 2010; shares compounds with LAP4-GFP MLPCN;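 active = fluorescence span over the dose series, or activity score, above about 33, limit read from the data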
The depositor's hits bear a star; ? = inconclusive; + = active, no number; [ ] = another dose, or the depositor's remark. Hits are enriched below; roughly 0.97% of the tested compounds scored in any of these assays.

SMILES | CIT2 TOR yeast | AGP1 TOR yeast | MEP2 TOR yeast | GASC-1 inh | LAP4-GFP MLPCN | RPL19A-GFP yeast | others
Cc1ccc(NC(=O)c2nc(S(=O)(=O)Cc3ccccc3)ncc2Cl)cc1 | 74 | 92 | 86 | -9 | 152* | 95 | s288c autofluor=-0.3
Cc1ccc(C(=O)O)cc1N1C(=O)c2cccc3c([N+](=O)[O-])ccc(c23)C1=O | 141 | 92 | 157 | -6 | 108 | 109
Cc1ccc(N2C(=O)C(Cl)=C(Nc3c(C)n(C)n(-c4ccccc4)c3=O)C2=O)cc1 | 95 | 101 | 103 | 9 | 102 | 104 | s288c autofluor=0.3
CSCCC(NS(=O)(=O)c1ccccc1F)C(=O)Nc1ccncc1 (centres undefined) | 93 | 97 | 96 | 0 | 97 | 95
CCN(C(=O)Cn1c(=O)oc2cc(S(=O)(=O)N3CCCC3)ccc21)c1ccc(OC)cc1 | 103 | 99 | 504* | -7 | 114 | 95 | LAP4 cherry2=100;MEP2 cherry2=100;RPL19A GFP CP2=100;CIT2-GFP pick2=97;AGP1-GFP pick2=100
O=C(CCl)c1ccc2c(c1)CCN2C(=O)C1CCCCC1 | 110 | 108 | 113 | -3 | 101 | 107
COc1cc(NC(=O)c2sc3ncn(CC(=O)N4CCCCC4)c(=O)c3c2C)cc(OC)c1OC | 108 | 101 | 106 | 4 | 101 | 103
Cc1ccc2nc(/C(C#N)=C/c3ccc(O)c(O)c3)[nH]c2c1 | 150* | 109 | 189* | -1 | 148 | 115 | s288c autofluor=0.41
CCC(C)/C(C)=N/NC(=O)c1ccc(COc2ccc(Cl)c(C)c2)cc1 (centres undefined) | 64 | 99 | 135 | -15 | 206* | 85 | LAP4 cherry2=142;MEP2 cherry2=175*;RPL19A GFP CP2=107;CIT2-GFP pick2=127;AGP1-GFP pick2=115;s288c autofluor=1.9
Oc1c(Br)cc(Br)cc1C=Nc1ccc2c(c1)OCO2 | 97 | 87 | 96 | 2 | 152* | 91 | s288c autofluor=-0.11
CCN1Cc2c(/C=C/c3ccccc3)nc3ccc(OC)cc3c2N(c2cccc(Cl)c2)C1 | 103 | 93 | 110 | 8 | 99 | 100
O=C(OCC(=O)N1CCN(C(=O)c2ccco2)CC1)c1cc(-c2ccco2)nc2ccccc12 | 128 | 97 | 103 | 38 | 123 | 87
COCCOC(=O)c1c(NC(=O)CN2CCc3ccccc32)sc(C(N)=O)c1C | 101 | 100 | 105 | 4 | 101 | 101
Cc1nc(N2CCCCC2)c2c(-c3cccs3)csc2n1 | 100 | 34 | 155 | 0 | 98 | 56 | LAP4 cherry2=95;MEP2 cherry2=95;RPL19A GFP CP2=99;CIT2-GFP pick2=109;AGP1-GFP pick2=97
COc1ccc(-c2cc(C(F)F)n3ncc(C(=O)NCC4CCCO4)c3n2)cc1 (centres undefined) | 174* | 73 | 93 | 16 | 89 | 92 | LAP4 cherry2=99;MEP2 cherry2=100;RPL19A GFP CP2=100;CIT2-GFP pick2=106;AGP1-GFP pick2=96
Cc1cc(C)cc(NC(=O)Cn2nnc(C(=O)NCc3ccco3)c2N)c1 | 109 | 111 | 107 | 2 | 108 | 105
O=C1C(Cl)=C(NCCc2ccccc2)C(=O)N1CCc1ccccc1 | 82 | 91 | 90 | 10 | 96 | 91 | s288c autofluor=0.1
CC(=O)Oc1cccc(N2C(=O)c3cccc4c([N+](=O)[O-])ccc(c34)C2=O)c1 | 133 | 79 | 227* | 3 | 178* | 112 | LAP4 cherry2=177*;MEP2 cherry2=281*;RPL19A GFP CP2=114;CIT2-GFP pick2=225*;AGP1-GFP pick2=111;s288c autofluor=6.1
O=C(Nc1ccc(Cl)cc1)N1CCN(c2ccccc2)CC1 | 85 | 91 | 102 | 52* | 133 | 99
Cc1sc2nc(CN3CCOCC3)nc(Cl)c2c1C | 95 | 94 | 98 | 4 | 90 | 99
Cc1ccc(Cl)cc1NC(=S)N1CCCCCC1 | 95 | 97 | 103 | -1 | 68 | 118
Cn1c(Cl)cnc1C1CC(=O)c2cc(Cl)ccc2O1 (centres undefined) | 93 | 98 | 100 | 71 | 210* | 93 | LAP4 cherry2=100;MEP2 cherry2=100;RPL19A GFP CP2=98;CIT2-GFP pick2=96;AGP1-GFP pick2=96
Cc1cccn2c(=O)c3cc(C(=O)NCc4ccco4)c(=N)n(C4CCCCC4)c3nc12 | ? | 20 | 142 | 9 | 93 | 78
COc1ccc(-c2n[nH]c(C)c2-c2ccc(Cl)cc2)c(O)c1 | 74 | 49 | 78 | -12 | 118 | 55 | LAP4 cherry2=112;MEP2 cherry2=103;RPL19A GFP CP2=92;CIT2-GFP pick2=88;AGP1-GFP pick2=88
Cc1ccccc1C(=O)N1CCC(C(=O)Nc2cc(C(F)(F)F)ccc2N2CCCC2)CC1 | 89 | 101 | 100 | 0 | 111 | 95
O=C(O)C1(c2ccccc2)CCN(S(=O)(=O)c2ccc(Cl)cc2)CC1 | 91 | 88 | 92 | -47 | 93 | 96
CC(C)Cn1c(N)c(C(=O)COC(=O)c2c(O)c(Cl)cc(Cl)c2Cl)c(=O)n(C)c1=O | + | 320* | + | 30 | + | 300 | LAP4 cherry2=96;MEP2 cherry2=100;RPL19A GFP CP2=98;CIT2-GFP pick2=90;AGP1-GFP pick2=100
Nc1nccc(-c2cccs2)n1 | 96 | 97 | 96 | -1 | 87 | 97
CCC(=O)N1CCc2cc(S(=O)(=O)CCC(=O)Nc3ccc(OC)cc3)ccc21 | ? | ? | 132 | -4 | 77 | 20*[may fluoresce violet]
